In ChEMBL document CHEMBL1961873, “Compounds: GSK PKIS; Assays: Nanosyn kinase panel” (2012):

Each molecule was assayed against T1, Tyrosine-protein kinase ZAP-70 (Homo sapiens) (UniProt P43403). Conditions: at 0.1 µM.
T1 sequence (whole entry): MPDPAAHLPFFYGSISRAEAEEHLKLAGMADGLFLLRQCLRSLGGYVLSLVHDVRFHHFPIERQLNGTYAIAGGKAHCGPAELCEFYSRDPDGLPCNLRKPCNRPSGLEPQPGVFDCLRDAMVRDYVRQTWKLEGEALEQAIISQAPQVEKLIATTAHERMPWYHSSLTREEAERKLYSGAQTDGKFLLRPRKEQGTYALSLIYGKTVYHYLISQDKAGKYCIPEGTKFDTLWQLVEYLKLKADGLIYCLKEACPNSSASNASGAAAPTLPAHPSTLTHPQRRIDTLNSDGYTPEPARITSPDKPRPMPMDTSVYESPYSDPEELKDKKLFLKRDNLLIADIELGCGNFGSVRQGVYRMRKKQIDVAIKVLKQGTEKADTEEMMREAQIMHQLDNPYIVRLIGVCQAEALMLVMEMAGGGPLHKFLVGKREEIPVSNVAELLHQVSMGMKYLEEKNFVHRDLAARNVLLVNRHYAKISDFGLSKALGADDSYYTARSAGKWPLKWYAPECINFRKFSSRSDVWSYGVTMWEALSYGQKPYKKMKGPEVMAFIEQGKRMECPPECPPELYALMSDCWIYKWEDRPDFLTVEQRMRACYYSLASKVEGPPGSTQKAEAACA
For `Fc1ccc(-c2nn3ccccc3c2-c2ccncc2)cc1`, the inhibition was 0.73%.
`NS(=O)(=O)c1ccc(N/N=C2\C(=O)Nc3ccc4ncccc4c32)cc1` was tested, and the inhibition was 3.49%.
Molecule `CCc1nn2ncccc2c1-c1ccnc(NC2CC2)n1` has an inhibition of 1.02%.
`O=C(Nc1n[nH]c2cc(-c3ccc(F)cc3)ccc12)C1CC1` gave an inhibition of 1.71%.
`CCn1cc(-c2ccnc3[nH]ccc23)c(-c2cccc(NC(=O)Nc3ccc(OCc4ccccc4)cc3)c2)n1` was tested, and the inhibition was -0.61%.
For `CC(C)COC(=O)c1ccc2c(c1)/C(=C/Nc1ccc(S(N)(=O)=O)cc1)C(=O)N2`, the inhibition was -2.35%.
`NS(=O)(=O)c1ccc(Nc2ncc(-c3ccccc3)o2)cc1` was tested, and the inhibition was 2.88%.
`Cc1ccc(O)cc1Nc1ccnc2cc(-c3ccccn3)ccc12` gave an inhibition of 0.52%.
Molecule `COc1cc2ncn(-c3cc(OCc4ccccc4C(F)(F)F)c(C(=O)N(C)C)s3)c2cc1OC` has an inhibition of 1.79%.
For `COc1cccc(-n2ncc3c(N/N=C/c4ccc(F)cc4)ncnc32)c1`, the inhibition was 2.73%.
Molecule `COc1cc(Nc2nccc(Nc3ccc4c(C)n[nH]c4c3)n2)cc(OC)c1OC` has an inhibition of 9.11%.
With `COc1ccc(-c2cc3c(N)ncnc3o2)cc1` the inhibition was -2.99%.
Molecule `Nc1ncc(-c2cccc(S(N)(=O)=O)c2)c2scc(-c3ccc(F)c(Cl)c3)c12` has an inhibition of 1.28%.
Work on `COC(=O)c1sc(-n2cnc3cc(OC)c(OC)cc32)cc1OCc1ccccc1C(F)(F)F` yielded an inhibition of 1.17%.
`Clc1ccc(-c2nn3ncccc3c2-c2ccnc(Nc3ccccc3)n2)cc1` gave an inhibition of 0.2%.
`CC(=O)NCc1cccc(C#Cc2cncnc2Nc2ccc(OCc3cccc(F)c3)c(Cl)c2)c1` gave an inhibition of -1.79%.
`COc1cc2c(cc1Nc1nc(Nc3ccsc3C(N)=O)c3cc[nH]c3n1)N(C(=O)CN(C)C)CCC2(C)C` was tested, and the inhibition was 2.36%.
For `Cc1cccc(Nc2ncc(-c3ccccc3)o2)c1`, the inhibition was 1.66%.
Molecule `CCn1c(-c2nonc2N)nc2cnc(Oc3cccc(NC(=O)c4ccc(N(C)C)cc4)c3)cc21` has an inhibition of 1.81%.
`COc1ccc(-c2oc3ncnc(N)c3c2-c2ccc(NC(=O)Nc3cc(C(F)(F)F)ccc3F)cc2)cc1` was tested, and the inhibition was 0.23%.
In the case of `COc1cc(/C=N/Nc2ncnc3[nH]ncc23)ccc1O`, the inhibition is reported as 0.75%.
In the case of `Fc1cccc(COc2ccc(Nc3ncnc4sc(-c5ccco5)cc34)cc2Cl)c1`, the inhibition is reported as 0.85%.
`CN1CCC(n2cnc(-c3ccc(F)cc3)c2-c2ccnc(Nc3ccccc3)n2)CC1` showed an inhibition of 1.81%.
`CNC(=O)c1cccc(C#Cc2cncnc2Nc2ccc(OCc3cccc(F)c3)c(Cl)c2)c1` gave an inhibition of 2.49%.
With `CCOc1ccc2c(-c3ccnc(Nc4cccc(C(F)(F)F)c4)n3)cnn2n1` the inhibition was 0.89%.
`CCN1CCC(CC(=O)Nc2n[nH]c3nnc(-c4cccc(F)c4F)cc23)CC1` gave an inhibition of -0.89%.
In the case of `FC(F)(F)c1cccc(-c2nn3ncccc3c2-c2ccnc(Nc3ccc4c(c3)OCCO4)n2)c1`, the inhibition is reported as 2%.
`CN(C)CCOc1ccc(-c2nc(-c3ccncc3)c(-c3ccc4c(c3)CC/C4=N\O)[nH]2)cc1` was tested, and the inhibition was -1.98%.
Molecule `Cc1cccc2c1NC(=O)/C2=N\Nc1ccc(S(N)(=O)=O)cc1` has an inhibition of 2.59%.
`COc1cccc(-c2c[nH]c3c(N/N=C/c4ccncc4)ncnc23)c1` gave an inhibition of 1.26%.
Work on `COc1ccc(-c2cc(-c3c[nH]nc3-c3ccccn3)ccn2)cc1` yielded an inhibition of 1.69%.

The molecules below were run against T1, Tyrosine-protein kinase ZAP-70 (Homo sapiens). Conditions: at 1 µM.
Work on `Fc1ccc(-c2nn3ccccc3c2-c2ccncc2)cc1` yielded an inhibition of 2.32%.
In the case of `NS(=O)(=O)c1ccc(N/N=C2\C(=O)Nc3ccc4ncccc4c32)cc1`, the inhibition is reported as 18.7%.
In the case of `CCc1nn2ncccc2c1-c1ccnc(NC2CC2)n1`, the inhibition is reported as -2.31%.
For `O=C(Nc1n[nH]c2cc(-c3ccc(F)cc3)ccc12)C1CC1`, the inhibition was 3.64%.
`CCCN1CCC(c2ccc(Nc3nc(Nc4cc(F)ccc4C(N)=O)c4cc[nH]c4n3)c(OC)c2)CC1` was tested, and the inhibition was 29.3%.
`CCCN(CCS(C)(=O)=O)Cc1ccc(-c2ccc3ncnc(Nc4ccc(OCc5cccc(F)c5)c(Cl)c4)c3c2)o1` was tested, and the inhibition was 1.73%.
`CCn1cc(-c2ccnc3[nH]ccc23)c(-c2cccc(NC(=O)Nc3ccc(OCc4ccccc4)cc3)c2)n1` showed an inhibition of 2.51%.
With `CC(C)COC(=O)c1ccc2c(c1)/C(=C/Nc1ccc(S(N)(=O)=O)cc1)C(=O)N2` the inhibition was 1.21%.
`NS(=O)(=O)c1ccc(Nc2ncc(-c3ccccc3)o2)cc1` was tested, and the inhibition was 2.94%.
`Cc1ccc(O)cc1Nc1ccnc2cc(-c3ccccn3)ccc12` showed an inhibition of 4.03%.
`COc1cc2ncn(-c3cc(OCc4ccccc4C(F)(F)F)c(C(=O)N(C)C)s3)c2cc1OC` showed an inhibition of 1.15%.
`COc1ccc(-c2nn3ncccc3c2-c2ccnc(Nc3ccc4c(c3)OCCO4)n2)cc1` showed an inhibition of -0.83%.
`COc1cccc(-n2ncc3c(N/N=C/c4ccc(F)cc4)ncnc32)c1` was tested, and the inhibition was 2.54%.
`COc1cc(Nc2nccc(Nc3ccc4c(C)n[nH]c4c3)n2)cc(OC)c1OC` showed an inhibition of 32.7%.
`COc1ccc(-c2cc3c(N)ncnc3o2)cc1` showed an inhibition of -0.14%.
For `Nc1ncc(-c2cccc(S(N)(=O)=O)c2)c2scc(-c3ccc(F)c(Cl)c3)c12`, the inhibition was 2.18%.
With `COC(=O)c1sc(-n2cnc3cc(OC)c(OC)cc32)cc1OCc1ccccc1C(F)(F)F` the inhibition was 2.18%.
Molecule `Clc1ccc(-c2nn3ncccc3c2-c2ccnc(Nc3ccccc3)n2)cc1` has an inhibition of 0.42%.
In the case of `CC(=O)NCc1cccc(C#Cc2cncnc2Nc2ccc(OCc3cccc(F)c3)c(Cl)c2)c1`, the inhibition is reported as 2.22%.
In the case of `COc1cc2c(cc1Nc1nc(Nc3ccsc3C(N)=O)c3cc[nH]c3n1)N(C(=O)CN(C)C)CCC2(C)C`, the inhibition is reported as 14.9%.
`Cc1cccc(Nc2ncc(-c3ccccc3)o2)c1` showed an inhibition of 1.24%.
With `CCn1c(-c2nonc2N)nc2cnc(Oc3cccc(NC(=O)c4ccc(N(C)C)cc4)c3)cc21` the inhibition was 2.72%.
For `COc1ccc(-c2oc3ncnc(N)c3c2-c2ccc(NC(=O)Nc3cc(C(F)(F)F)ccc3F)cc2)cc1`, the inhibition was 4.77%.
Molecule `COc1cc(/C=N/Nc2ncnc3[nH]ncc23)ccc1O` has an inhibition of 7.51%.
Work on `Fc1cccc(COc2ccc(Nc3ncnc4sc(-c5ccco5)cc34)cc2Cl)c1` yielded an inhibition of 2.41%.
Molecule `CNC(=O)c1cccc(C#Cc2cncnc2Nc2ccc(OCc3cccc(F)c3)c(Cl)c2)c1` has an inhibition of -0.96%.
With `CCOc1ccc2c(-c3ccnc(Nc4cccc(C(F)(F)F)c4)n3)cnn2n1` the inhibition was 2.78%.
Work on `CCN1CCC(CC(=O)Nc2n[nH]c3nnc(-c4cccc(F)c4F)cc23)CC1` yielded an inhibition of 0.5%.
`FC(F)(F)c1cccc(-c2nn3ncccc3c2-c2ccnc(Nc3ccc4c(c3)OCCO4)n2)c1` showed an inhibition of 3.05%.
`Cc1cccc2c1NC(=O)/C2=N\Nc1ccc(S(N)(=O)=O)cc1` was tested, and the inhibition was 2.59%.
Work on `COc1cccc(-c2c[nH]c3c(N/N=C/c4ccncc4)ncnc23)c1` yielded an inhibition of 1.55%.
For `COc1ccc(-c2cc(-c3c[nH]nc3-c3ccccn3)ccn2)cc1`, the inhibition was 2.09%.
